Compound activity deposited in PubChem by National Center for Advancing Translational Sciences (NCATS).
TrxR1 substrate: substrates of rat thioredoxin reductase 1; Potency, µM (doses to about 114 µM); purified TrxR1 substrate turnover, NADPH consumption readout; AID 588456; O89049; 0.01% of 390,000 active; note: nearly all actives have a fitted effect of over 50% in size
Target sequence (O89049 whole entry, looked up): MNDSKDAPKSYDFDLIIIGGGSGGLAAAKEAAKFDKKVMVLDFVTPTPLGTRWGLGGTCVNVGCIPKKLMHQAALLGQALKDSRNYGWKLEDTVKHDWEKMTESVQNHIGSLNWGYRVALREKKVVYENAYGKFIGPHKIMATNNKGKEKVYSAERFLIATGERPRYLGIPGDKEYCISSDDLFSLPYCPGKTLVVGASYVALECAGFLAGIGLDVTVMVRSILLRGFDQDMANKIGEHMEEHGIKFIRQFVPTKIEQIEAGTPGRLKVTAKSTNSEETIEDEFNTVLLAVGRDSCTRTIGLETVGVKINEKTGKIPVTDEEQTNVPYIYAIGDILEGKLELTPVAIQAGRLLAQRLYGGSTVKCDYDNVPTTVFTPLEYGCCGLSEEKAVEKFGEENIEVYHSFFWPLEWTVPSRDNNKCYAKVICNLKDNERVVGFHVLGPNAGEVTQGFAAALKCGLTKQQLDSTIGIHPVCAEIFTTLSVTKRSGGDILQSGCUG
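Rat TrxR1, dispensed at 90 nM, was prereduced with 400 uM NADPH (final) for 5 min at ~22 deg C, then incubated with compound 15 min before 400 uM selenite. A first-read NADPH fluorescence drop versus no-compound background flagged substrates.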
rTrxR1 inhibitor: rat TrxR1 inhibition | Potency, µM (highest dose often 114 µM), actives largely listed as inhibitors | 1% of 390,000 active | recombinant rTrxR1, NADPH fluorescence consumption, selenite substrate | AID 588453 | O89049; note: nearly all actives have a fitted effect of over 65% in size
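Rat TrxR1 (90 nM in the dispensed reagent) was pre-reduced with 400 uM NADPH for 5 min at room temperature, then incubated with compound for 15 min. After 400 uM selenite was added, NADPH fluorescence (Ex 340/Em 450 nm) was followed for 8 min.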
Apoferritin bind: candidate novel general anesthetic via apoferritin binding | P02791 | apoferritin/1-aminoanthracene competitive binding, fluorescence | Potency, µM (highest dose often 77.5 µM), most hits filed as inhibitors | 0.074% of 350,000 active; note: nearly all actives have a fitted effect of over 20% in size
Target sequence (P02791 2-175 limits assumed): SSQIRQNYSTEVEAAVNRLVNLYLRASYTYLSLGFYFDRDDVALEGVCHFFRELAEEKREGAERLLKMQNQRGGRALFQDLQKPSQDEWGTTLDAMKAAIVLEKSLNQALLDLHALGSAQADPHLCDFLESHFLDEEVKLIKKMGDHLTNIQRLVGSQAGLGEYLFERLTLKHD
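Steps: apoferritin (10 uM) was premixed with half-saturated 1-AMA in PBS, compounds were pin-transferred, plates stood 10 min at room temperature, fluorescence was read at 380/535 nm, and curves were fitted with a Hill equation.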
mIDH1 inhibitor: blocks human mutant IDH1 R132H enzyme; O75874; IDH1-R132H enzyme, NADPH consumption, diaphorase/resazurin fluorescence; Potency, µM (highest dose often 76.6 µM), most hits filed as inhibitors; 0.093% of 390,000 active; AID 602179; note: nearly all actives have a fitted effect of over 65% in size
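IDH1-R132H (0.5 ug/mL) preincubated 30 min with compound, then NADPH (0.016 mM) and alpha-KG (2 mM) added; 80 min at RT, pH 7.5. Remaining NADPH coupled via diaphorase/resazurin to fluorescence (540/590 nm); concentration-response curves normalized to no-enzyme control.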
GRP78 ERSR act: ER stress response induction in glioma. U87-MG GRP78 promoter luciferase reporter, 16 h. Potency, µM, actives largely listed as activators. 0.02% of 420,000 active; note: series mostly up to about 76 µM; nearly all actives have a fitted effect of over 35% in size
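ERSR induction read as luciferase luminescence (Bright-Glo, 10 min at room temperature) in stably transfected human U87-MG glioma cells exposed to compounds for 16 h, using GRP78 as sensor.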
ALOX12 inh: inhibitors of human 12S-lipoxygenase ALOX12 | P18054 | purified 12hLO, xylenol orange hydroperoxide absorbance | Potency, µM (doses to about 108 µM), actives largely listed as inhibitors | 1.1% of 580,000 active | AID 1671190
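Purified human 12hLO (150 nM final) in 25 mM Hepes, 0.01% Triton X-100, pH 7.0 was preincubated 15 min at room temperature with compound. Then 40 uM arachidonic acid was added, 30 min. Hydroperoxide was read by Fe-XO absorbance ratio 573/405 nm.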
Large screens that a line does not name were inactive. Shown are actives, neighbours in structure and some others; about 1.7% of the full set was active somewhere. Calls come from the whole dose curve; as a rule, active = well fitted curve in the direction sought with a large enough effect; inconclusive = small, poorly fitted or top-dose-only effect, or another doubt; inactive = no such curve, though single readings can be large; an effect the other way counts as inactive or inconclusive.

O=C(NC1CCCCCCC1)C1CCN(C(=O)c2ncn3c2COC(c2ccccc2)C3)CC1 (centres undefined)	none (no result: TrxR1 substrate, rTrxR1 inhibitor, Apoferritin bind, mIDH1 inhibitor, GRP78 ERSR act)
COc1ccc(N2CSC3=C(C#N)C(c4cccc(OC)c4OC)CC(=O)N3C2)cc1 (centres undefined)	rTrxR1 inhibitor inconclusive, Apoferritin bind inconclusive, ALOX12 inh 11.2µM
c1ccc(-c2onc(-c3ccco3)c2-c2ccc3c(c2)OCO3)cc1	rTrxR1 inhibitor 50.1µM, ALOX12 inh inconclusive
CCN1c2cc(C(=O)Nc3ccc4c(c3)OCCO4)ccc2C(=O)N2CCCCCC21 (centres undefined)	none (no result: TrxR1 substrate, rTrxR1 inhibitor, Apoferritin bind, mIDH1 inhibitor, GRP78 ERSR act)
COC(=O)[C@@]12CCCCN1[C@H](c1ccc(-c3ccc(F)cc3)c(OC)c1)[C@H]1C(=O)N(C)C(=O)[C@H]12	none (no result: Apoferritin bind)
CCc1ccccc1N1CSC2=C(C#N)C(c3ccccc3F)CC(=O)N2C1 (centres undefined)	rTrxR1 inhibitor inconclusive, Apoferritin bind inconclusive, ALOX12 inh 3.16µM
CC(C)c1cc(C(C)C)c(CC(=O)NS(=O)(=O)Oc2c(C(C)C)cccc2C(C)C)c(C(C)C)c1	ALOX12 inh 24.3µM (no result: TrxR1 substrate, rTrxR1 inhibitor, Apoferritin bind, mIDH1 inhibitor, GRP78 ERSR act)
COc1ccc(CNc2cccc(C(=O)O)c2C)cc1OC	none (no result: TrxR1 substrate, rTrxR1 inhibitor, Apoferritin bind, mIDH1 inhibitor, GRP78 ERSR act)
CN(Cc1ccccc1)S(=O)(=O)c1ccc(NC(=S)NC(=O)C(C)(C)C)cc1	ALOX12 inh 35.5µM
COc1ccc2cc(C(=O)/C=C/c3cc(OC)c(O)c(OC)c3)ccc2c1	GRP78 ERSR act inconclusive, ALOX12 inh inconclusive
O=C(O)c1cc(-c2ccco2)nn1-c1cccc(Cl)c1	rTrxR1 inhibitor inconclusive, ALOX12 inh 35.5µM
O=[N+]([O-])c1cc(C2Nc3cccc4cccc(c34)N2)ccc1Cl	rTrxR1 inhibitor inconclusive, ALOX12 inh 39.8µM
Cc1ccc(OCCn2c(=S)[nH]c3c(N)ncnc32)cc1	ALOX12 inh inconclusive
Nc1c(Cl)cc(NC(=O)CCc2ncc(-c3ccc(Cl)cc3)o2)cc1Cl	none (no result: TrxR1 substrate, rTrxR1 inhibitor, Apoferritin bind, mIDH1 inhibitor, GRP78 ERSR act)
Cc1cccc(N/N=C/c2ccncc2)c1	ALOX12 inh 44.7µM
N#Cc1ccc(-c2ccco2)nc1SCc1ccccc1	rTrxR1 inhibitor inconclusive
O=C(NCc1ccco1)c1ccc(C(=O)NCc2ccco2)cc1	ALOX12 inh inconclusive (no result: Apoferritin bind)
CC(C)OCCCn1c(=S)[nH]c2ncccc2c1=O	none
Cn1ccnc1C(O)c1cc(C(C)(C)C)c(O)c(C(C)(C)C)c1 (centres undefined)	rTrxR1 inhibitor 31.6µM, ALOX12 inh inconclusive
O=C(C1=C(O)C(=O)N(CCN2CCOCC2)C1c1cccc(F)c1)c1cc2ccccc2o1 (centres undefined)	rTrxR1 inhibitor inconclusive
Cc1nonc1C(=O)N/N=C/c1ccc(O)c(O)c1	GRP78 ERSR act 35.5µM, ALOX12 inh inconclusive
CCOc1cc(C(Nc2cc(C)ccn2)c2ccc3cccnc3c2O)ccc1OC (centres undefined)	rTrxR1 inhibitor 1.26µM, ALOX12 inh inconclusive
c1cncc(-c2csc(-c3cccnc3)n2)c1	none
CC1C/C(=N\NC(=O)C2CC2)CC(C)(C)C1 (centres undefined)	none (no result: TrxR1 substrate, rTrxR1 inhibitor, Apoferritin bind, mIDH1 inhibitor, GRP78 ERSR act)
CCOC(=O)c1cccn1C1C(=O)N(Cc2ccc(C(F)(F)F)cc2)c2ccc(OC(F)(F)F)cc21 (centres undefined)	none (no result: TrxR1 substrate, rTrxR1 inhibitor, Apoferritin bind, mIDH1 inhibitor, GRP78 ERSR act)
CCCCCCC(=O)N(O)C1CC(=O)N(c2ccc(Cl)cc2)C1=O (centres undefined)	rTrxR1 inhibitor 11µM, ALOX12 inh 1.3µM
CC(=O)/C=C1\C(=O)N(C)c2ccccc21	rTrxR1 inhibitor 30µM (no result: Apoferritin bind, mIDH1 inhibitor, ALOX12 inh)
CC1OC(OC2C(CO)OC(OC3C(CO)OC(O)C(O)C3O)C(O)C2O)C(O)C(O)C1NC1C=C(CO)C(O)C(O)C1O (centres undefined)	none (no result: TrxR1 substrate, rTrxR1 inhibitor, mIDH1 inhibitor)
Cc1ccc(C(=O)OCC(=O)Nc2sc3c(c2C#N)CCCC3)cc1NC(=O)c1ccco1	Apoferritin bind inconclusive, ALOX12 inh 35µM
COc1cc(/C=N/NC(=O)c2nonc2C)ccc1O	none
CCCCCn1c(N2CCN(Cc3ccccc3C)CC2)nc2c1c(=O)[nH]c(=O)n2C	none (no result: TrxR1 substrate, rTrxR1 inhibitor, Apoferritin bind, mIDH1 inhibitor, GRP78 ERSR act)
CCOc1ccc(C2C(C(=O)Nc3ccccc3)=C(C)N=c3s/c(=C/c4cccc(OCC(=O)O)c4)c(=O)n32)cc1 (centres undefined)	Apoferritin bind inconclusive, ALOX12 inh inconclusive
O=C(c1ccc(Cl)cc1)N1CC(CO)C2(CCNCC2)C1 (centres undefined)	ALOX12 inh 40µM (no result: TrxR1 substrate, rTrxR1 inhibitor, Apoferritin bind, mIDH1 inhibitor, GRP78 ERSR act)
COC(=O)c1ccc(CSc2ccc3nnc(-c4cccc(F)c4)n3n2)o1	rTrxR1 inhibitor inconclusive, ALOX12 inh 28.2µM
CCc1ccc(CNC(=O)Cn2nc(-c3ccccc3)ccc2=O)cc1	Apoferritin bind 11.2µM
Cc1ccc(C2=NN(CC(=O)NCCc3ccccc3)C(=O)CC2)cc1	Apoferritin bind 2.51µM
Cn1c(=O)c(Oc2ccc(F)cc2F)cc2cnc(NC3CCOCC3)nc21	ALOX12 inh 17µM (no result: TrxR1 substrate, rTrxR1 inhibitor, Apoferritin bind, mIDH1 inhibitor, GRP78 ERSR act)
CN(Cc1ccccc1)C(=O)CN1C(=O)COc2ccc(C(=O)COc3ccccc3F)cc21	none (no result: TrxR1 substrate, rTrxR1 inhibitor, Apoferritin bind, mIDH1 inhibitor, GRP78 ERSR act)
c1csc(C2C3=C(Nc4ncnn42)c2ccccc2OC3)c1 (centres undefined)	rTrxR1 inhibitor 79.4µM
O=C(NC1C(=O)NNC1c1ccccc1)c1ccccc1 (centres undefined)	ALOX12 inh inconclusive
